Calls of active or inactive are those of the source.
Key:
[1] = system: PRMT1 (protein arginine N-methyltransferase 1); assay: small molecules binding arginine methyltransferase PRMT1 – biochemical, small-molecule microarray, 635 nm fluorescence, primary screen (AID 1088); details: higher = more signal;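 note: binding of Prmt1 protein to compounds spotted on small-molecule microarray slides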
[2] = growth effects on S. cerevisiae YJM789 – YJM789 clinical isolate, OD600, 24 h, basal, primary screen (AID 1089); details: higher = more signal, called active from +8 up or from −8 down;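 note: growth of clinical yeast isolate S. cerevisiae YJM 789 seeded 1000 cells per well; test concentration not given here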
[3] = S. pombe growth modifiers, basal conditions – strain 972, OD600, 24 h, no modulator, primary screen (AID 1090);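 note: basal condition with compound alone and no growth modifier present; test concentration not given here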; details: S. pombe 972 growth, higher = more signal, called active from +8 up or from −8 down
[4] = budding yeast growth modifiers under rapamycin – strain BY4716, OD600, 96 h, primary screen (AID 1091); note: test concentration not given here; details: S. cerevisiae BY4716 + rapamycin, higher = more signal, called active from +8 up or from −8 down
[5] = target: Torsin-1A-interacting protein 2 (Homo sapiens) (UniProt Q8NFQ8); assay: small molecules binding lysate-expressed LULL1 – cell lysate, human LULL1 lysate, 635/667 nm fluorescence, primary screen (AID 1092); details: small-molecule microarray, hLULL1 lysate binding, 635 nm fluorescence; higher = more signal;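 note: probe is lysate of COS7 cells overexpressing human LULL1; score merges per-feature 667 nm fluorescence with signal-to-noise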
Sequence of Torsin-1A-interacting protein 2 (Homo sapiens) (Q8NFQ8 whole entry, looked up): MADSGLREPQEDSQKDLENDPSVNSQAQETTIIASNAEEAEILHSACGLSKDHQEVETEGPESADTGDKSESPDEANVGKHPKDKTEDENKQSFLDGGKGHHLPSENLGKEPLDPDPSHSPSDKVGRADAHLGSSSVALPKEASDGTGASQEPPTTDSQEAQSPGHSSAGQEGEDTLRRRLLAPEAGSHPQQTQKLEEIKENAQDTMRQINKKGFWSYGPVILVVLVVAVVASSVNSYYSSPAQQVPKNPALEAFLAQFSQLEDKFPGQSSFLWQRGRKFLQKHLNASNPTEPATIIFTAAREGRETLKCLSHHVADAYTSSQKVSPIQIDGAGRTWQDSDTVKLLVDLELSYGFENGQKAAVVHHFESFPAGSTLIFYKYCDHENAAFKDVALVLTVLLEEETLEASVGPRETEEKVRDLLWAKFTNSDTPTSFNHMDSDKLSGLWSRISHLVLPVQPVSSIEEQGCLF

[6] = optical density change of DRC41 E. coli – strain DRC41, OD650, 24 h, E. coli filamentation project, primary screen (AID 1093);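 note: MC1000 strain lacking acrAB efflux and sulA so SOS filamentation is blocked; test concentration not given here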; details: E. coli DRC41 growth, higher = more signal, called active from +8 up or from −8 down
[7] = probe aLefty2 binding to arrayed compounds – biochemical, biotinylated probe, 635/667 nm fluorescence, primary screen (AID 1094); details: small-molecule microarray, higher = more signal;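 note: score merges spot fluorescence near 667 nm with spot signal-to-noise ratio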
[8] = system: Noggin (protein binding on small-molecule microarray); assay: small molecules binding Noggin protein – biochemical, 635/667 nm fluorescence, primary screen (AID 1095); details: 635 nm fluorescence, higher = more signal;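 note: score merges 667 nm feature fluorescence with signal to noise over triplicate slides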
[9] = target: Neurogenic locus notch homolog protein 3 (Homo sapiens) (UniProt Q9UM47); assay: small molecules binding NOTCH3 protein – biochemical, 635/667 nm fluorescence, primary screen (AID 1096); details: small-molecule microarray, 635 nm fluorescence, higher = more signal
Sequence of Neurogenic locus notch homolog protein 3 (Homo sapiens) (Q9UM47 whole entry, looked up): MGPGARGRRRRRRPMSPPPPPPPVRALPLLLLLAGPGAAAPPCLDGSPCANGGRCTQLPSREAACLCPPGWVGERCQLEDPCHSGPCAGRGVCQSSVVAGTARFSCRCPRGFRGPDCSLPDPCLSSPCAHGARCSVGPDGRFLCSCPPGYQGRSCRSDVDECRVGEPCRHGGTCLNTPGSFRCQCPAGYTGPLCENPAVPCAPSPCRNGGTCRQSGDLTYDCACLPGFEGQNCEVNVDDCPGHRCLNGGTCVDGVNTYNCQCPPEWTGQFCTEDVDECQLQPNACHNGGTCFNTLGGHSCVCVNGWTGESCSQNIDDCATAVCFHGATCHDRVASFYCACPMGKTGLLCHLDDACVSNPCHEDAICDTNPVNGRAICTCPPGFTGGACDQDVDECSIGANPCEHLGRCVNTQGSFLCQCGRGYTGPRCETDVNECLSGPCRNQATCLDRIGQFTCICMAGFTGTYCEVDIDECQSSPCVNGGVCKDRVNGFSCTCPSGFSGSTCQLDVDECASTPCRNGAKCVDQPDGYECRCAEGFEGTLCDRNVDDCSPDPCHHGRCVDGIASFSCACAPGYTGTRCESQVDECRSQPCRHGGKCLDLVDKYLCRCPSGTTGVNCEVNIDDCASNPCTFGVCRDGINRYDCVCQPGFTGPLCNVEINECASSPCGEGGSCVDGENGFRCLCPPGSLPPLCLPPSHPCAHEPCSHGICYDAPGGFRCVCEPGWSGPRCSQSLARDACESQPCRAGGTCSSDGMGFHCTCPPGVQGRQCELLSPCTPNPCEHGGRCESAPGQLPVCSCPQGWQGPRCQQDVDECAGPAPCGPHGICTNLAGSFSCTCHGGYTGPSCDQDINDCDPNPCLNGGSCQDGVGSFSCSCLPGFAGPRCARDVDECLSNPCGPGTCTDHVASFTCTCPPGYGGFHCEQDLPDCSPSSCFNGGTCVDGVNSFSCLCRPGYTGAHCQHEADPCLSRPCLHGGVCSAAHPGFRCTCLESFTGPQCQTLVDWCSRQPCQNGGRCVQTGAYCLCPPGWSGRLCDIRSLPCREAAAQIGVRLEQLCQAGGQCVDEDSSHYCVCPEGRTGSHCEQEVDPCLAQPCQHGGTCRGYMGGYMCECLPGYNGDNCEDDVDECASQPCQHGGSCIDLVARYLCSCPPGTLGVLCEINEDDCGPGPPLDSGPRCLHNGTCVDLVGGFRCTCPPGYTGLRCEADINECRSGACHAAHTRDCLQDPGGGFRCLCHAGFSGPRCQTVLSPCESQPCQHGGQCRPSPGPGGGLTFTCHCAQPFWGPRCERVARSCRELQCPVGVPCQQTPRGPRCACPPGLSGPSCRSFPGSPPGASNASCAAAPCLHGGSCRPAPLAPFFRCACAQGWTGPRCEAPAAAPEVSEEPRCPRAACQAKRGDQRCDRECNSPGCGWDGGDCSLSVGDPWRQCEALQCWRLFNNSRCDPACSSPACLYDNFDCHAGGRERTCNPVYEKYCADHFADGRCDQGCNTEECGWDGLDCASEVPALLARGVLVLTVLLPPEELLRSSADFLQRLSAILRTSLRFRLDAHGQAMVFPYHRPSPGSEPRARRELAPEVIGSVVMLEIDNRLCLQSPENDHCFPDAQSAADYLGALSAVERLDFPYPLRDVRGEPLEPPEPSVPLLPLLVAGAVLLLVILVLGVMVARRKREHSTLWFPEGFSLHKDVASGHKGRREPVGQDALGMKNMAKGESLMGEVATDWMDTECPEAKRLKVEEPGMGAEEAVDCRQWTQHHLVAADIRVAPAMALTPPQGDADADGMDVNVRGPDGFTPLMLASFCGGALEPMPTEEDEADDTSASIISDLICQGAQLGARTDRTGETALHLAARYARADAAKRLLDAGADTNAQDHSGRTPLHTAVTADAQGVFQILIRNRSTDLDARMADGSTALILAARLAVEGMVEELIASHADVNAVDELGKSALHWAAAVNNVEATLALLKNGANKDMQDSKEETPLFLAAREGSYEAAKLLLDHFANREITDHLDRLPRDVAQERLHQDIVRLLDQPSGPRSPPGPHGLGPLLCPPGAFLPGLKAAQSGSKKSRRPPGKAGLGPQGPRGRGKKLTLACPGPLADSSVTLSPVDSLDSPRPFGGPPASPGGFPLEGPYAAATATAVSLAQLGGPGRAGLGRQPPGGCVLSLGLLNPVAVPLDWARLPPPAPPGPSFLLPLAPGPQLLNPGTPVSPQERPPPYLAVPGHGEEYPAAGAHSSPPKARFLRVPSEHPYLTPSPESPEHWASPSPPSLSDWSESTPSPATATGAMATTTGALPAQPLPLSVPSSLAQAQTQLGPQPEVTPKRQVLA

[10] = probe aEGFR binding to arrayed compounds – biochemical, biotinylated probe, 635/667 nm fluorescence, primary screen (AID 1097); details: small-molecule microarray, higher = more signal;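 note: probe is a biotinylated anti-EGFR antibody binding compounds printed on slides; score combines fluorescence near 667 nm and signal to noise of each spot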
[11] = system: Plasmodium falciparum Sir2 (PF13_0152, Sir2A); assay: Plasmodium falciparum Sir2A binding compounds – biochemical, small-molecule microarray, 635 nm fluorescence, primary screen (AID 1098); details: fluorescence 635 nm, higher = more signal;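 note: score merges spot fluorescence intensity with its signal-to-noise ratio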
[12] = probe aDKK1 binding to arrayed compounds – biochemical, biotinylated probe, 635/667 nm fluorescence, primary screen (AID 1099); details: small-molecule microarray, higher = more signal;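 note: score merges 667nm spot fluorescence with signal to noise across triplicate slides; reference of the scale not given here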
[13] = probe aCHRDL2 binding to arrayed compounds – biochemical, biotinylated probe, 635/667 nm fluorescence, primary screen (AID 1100); details: small-molecule microarray, higher = more signal
[14] = change in splice reporter luminescence, either direction, cell-based, HEK293, spliceosome inhibition project, primary screen (AID 1101); details: HEK293 splicing luciferase reporter, 24 h, higher = more signal, called active from +8 up or from −8 down;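 note: HEK293 cells carrying a splicing-competent luciferase reporter gene; test concentration not given here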
[15] = target: Fibroblast growth factor 10 (Homo sapiens) (UniProt O15520); assay: compounds binding fibroblast growth factor 10 – biochemical, small-molecule microarray, 635 nm fluorescence, primary screen (AID 1102); details: FGF10 binding, fluorescence 635 nm, higher = more signal
Sequence of Fibroblast growth factor 10 (Homo sapiens) (O15520 whole entry, looked up): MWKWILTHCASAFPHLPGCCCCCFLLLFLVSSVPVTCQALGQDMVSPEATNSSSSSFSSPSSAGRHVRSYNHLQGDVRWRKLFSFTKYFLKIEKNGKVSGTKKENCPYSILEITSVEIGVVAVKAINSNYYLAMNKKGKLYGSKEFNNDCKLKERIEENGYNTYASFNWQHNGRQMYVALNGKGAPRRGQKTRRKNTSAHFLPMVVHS

[16] = system: glycogen synthase kinase-3 (GSK3A per assay name; protocol says GSK3B); assay: compounds binding glycogen synthase kinase-3 – biochemical, small-molecule microarray, 635 nm fluorescence, GSK3A, primary screen (AID 1103); details: fluorescence 635 nm, higher = more signal; note: the record names both GSK3A and GSK3B
[17] = target: Epidermal growth factor receptor (Homo sapiens) (UniProt P00533); assay: compounds binding epidermal growth factor receptor – biochemical, small-molecule microarray, 635 nm fluorescence, primary screen (AID 1104); details: EGFR binding, higher = more signal;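 note: score merges 667 nm emission intensity with spot signal to noise over triplicate slides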
Sequence of Epidermal growth factor receptor (Homo sapiens) (P00533 whole entry, looked up): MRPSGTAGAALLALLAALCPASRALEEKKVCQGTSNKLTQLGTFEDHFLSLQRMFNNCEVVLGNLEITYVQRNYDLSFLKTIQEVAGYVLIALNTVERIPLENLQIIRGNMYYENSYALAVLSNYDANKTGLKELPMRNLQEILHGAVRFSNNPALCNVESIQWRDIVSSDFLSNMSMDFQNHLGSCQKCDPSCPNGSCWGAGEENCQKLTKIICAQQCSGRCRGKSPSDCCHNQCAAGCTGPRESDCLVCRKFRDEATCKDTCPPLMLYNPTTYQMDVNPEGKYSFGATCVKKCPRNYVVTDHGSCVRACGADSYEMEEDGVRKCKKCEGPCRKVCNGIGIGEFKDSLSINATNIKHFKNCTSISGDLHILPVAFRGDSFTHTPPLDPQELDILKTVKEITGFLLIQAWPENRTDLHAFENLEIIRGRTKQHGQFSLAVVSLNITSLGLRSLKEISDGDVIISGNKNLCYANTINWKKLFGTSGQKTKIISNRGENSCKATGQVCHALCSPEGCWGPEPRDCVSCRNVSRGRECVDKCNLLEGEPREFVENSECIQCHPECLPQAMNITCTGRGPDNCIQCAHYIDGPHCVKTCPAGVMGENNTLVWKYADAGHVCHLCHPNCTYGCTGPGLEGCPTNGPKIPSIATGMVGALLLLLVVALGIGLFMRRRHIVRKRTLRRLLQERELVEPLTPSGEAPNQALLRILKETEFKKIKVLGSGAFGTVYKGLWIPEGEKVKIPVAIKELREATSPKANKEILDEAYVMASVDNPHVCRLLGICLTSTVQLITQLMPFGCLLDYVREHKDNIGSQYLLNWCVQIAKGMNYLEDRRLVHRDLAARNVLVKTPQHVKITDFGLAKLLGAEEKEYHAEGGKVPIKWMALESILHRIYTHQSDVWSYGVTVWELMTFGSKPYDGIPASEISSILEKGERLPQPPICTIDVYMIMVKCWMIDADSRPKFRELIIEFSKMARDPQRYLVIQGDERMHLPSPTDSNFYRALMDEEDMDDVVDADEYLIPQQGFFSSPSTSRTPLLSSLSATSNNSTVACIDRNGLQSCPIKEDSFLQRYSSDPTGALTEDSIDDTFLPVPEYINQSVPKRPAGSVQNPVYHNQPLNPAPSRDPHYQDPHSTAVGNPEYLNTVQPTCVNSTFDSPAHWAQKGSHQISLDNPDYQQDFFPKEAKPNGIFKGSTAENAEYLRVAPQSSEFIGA

[18] = target: Follistatin-related protein 3 (Homo sapiens) (UniProt O95633); assay: compounds binding follistatin-related protein 3 – biochemical, small-molecule microarray, 635 nm fluorescence, primary screen (AID 1105); details: FSTL3 binding, higher = more signal;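 note: score merges emission near 667 nm and signal to noise per printed spot across three slides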
Sequence of Follistatin-related protein 3 (Homo sapiens) (O95633 whole entry, looked up): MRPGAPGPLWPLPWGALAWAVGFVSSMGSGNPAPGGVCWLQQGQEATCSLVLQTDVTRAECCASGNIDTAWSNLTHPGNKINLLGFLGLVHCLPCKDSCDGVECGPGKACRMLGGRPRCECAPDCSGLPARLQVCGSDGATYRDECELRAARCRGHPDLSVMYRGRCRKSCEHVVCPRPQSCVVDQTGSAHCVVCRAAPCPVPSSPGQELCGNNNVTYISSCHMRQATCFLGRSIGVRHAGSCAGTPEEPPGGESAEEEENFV

[19] = target: Dickkopf-related protein 1 (Homo sapiens) (UniProt O94907); assay: small molecules binding DKK1 protein – biochemical, small-molecule microarray, 635 nm fluorescence scan, primary screen (AID 1106); details: higher = more signal;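 note: score merges emission near 667 nm with signal to noise over three replicate slides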
Sequence of Dickkopf-related protein 1 (Homo sapiens) (O94907 whole entry, looked up): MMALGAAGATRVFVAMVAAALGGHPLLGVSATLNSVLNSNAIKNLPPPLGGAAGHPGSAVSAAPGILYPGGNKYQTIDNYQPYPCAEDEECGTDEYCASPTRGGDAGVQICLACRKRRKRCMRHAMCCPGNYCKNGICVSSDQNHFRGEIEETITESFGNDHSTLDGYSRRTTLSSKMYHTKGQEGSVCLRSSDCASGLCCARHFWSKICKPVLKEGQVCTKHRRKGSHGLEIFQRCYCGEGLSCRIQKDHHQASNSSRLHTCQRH

[20] = system: Inhibin beta A chain (activin A); assay: small molecules binding activin A – biochemical, small-molecule microarray, 635 nm fluorescence scan, primary screen (AID 1107); details: INHBA, higher = more signal;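 note: mouse activin A protein probed at 4.33 µg/mL on printed slides; score merges bound-protein fluorescence near 667 nm with spot signal-to-noise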

Row | Structure (SMILES) | composite z-score [1] | z-score [2] | z-score [3] | z-score [4] | composite z-score [5] | z-score [6] | composite z-score [7] | composite z-score [8] | composite z-score [9] | composite z-score [10] | composite z-score [11] | composite z-score [12] | composite z-score [13] | z-score [14] | composite z-score [15] | composite z-score [16] | composite z-score [17] | composite z-score [18] | composite z-score [19] | composite z-score [20]
1 | C=C[C@H](OC)[C@@H](O)c1ccc(OC)c(O)c1 | -1.84 | 0.0615 (inactive) | 0.242 (inactive) | -0.0251 (inactive) | -0.456 | -0.0822 (inactive) | -0.0783 | -0.81 | -0.436 | -0.258 | 0.352 | -0.464 | 0.37 | 0.772 (inactive) | -0.928 | -1.3 | -1.14 | -1.91 | -1.29 | -1.28
2 | COc1cc(Cc2cc3c(c(CCc4ccccc4)n2)[Si](C(C)C)(C(C)C)O[C@H]3c2ccccc2)cc(OC)c1OC | -0.651 | -2.28 (inactive) | -19.9 (active) | -0.549 (inactive) | -0.355 | -0.637 (inactive) | -0.0284 | -0.288 | -0.446 | -0.129 | 1.05 | 0.0709 | 0.366 | -1.06 (inactive) | -0.507 | -1.04 | -0.4 | -0.617 | -0.308 | 0.87
3 | COC(=O)[C@@]1(Cc2ccc(F)cc2)[C@H]2c3cc(C(=O)N4CCCC4)n(C[C@H](O)CO)c3C[C@H]2CN1C(=O)c1ccccc1 | -0.399 | -0.161 (inactive) | 1.34 (inactive) | -0.0363 (inactive) | 1.57 | -0.836 (inactive) | 1.03 | -0.123 | 0.176 | 0.732 | 0.543 | 1.48 | 0.609 | 0.749 (inactive) | 0.0396 | 0.094 | -0.0057 | 0.111 | 0.145 | 0.549
4 | O=C(NCC(F)(F)F)[C@@H]1c2ccccc2C(=O)N(Cc2cc(C(F)(F)F)cc(C(F)(F)F)c2)[C@H]1c1ccc(CO)cc1 | 0.648 | 0.338 (inactive) | 0.459 (inactive) | -0.359 (inactive) | 1.04 | 0.955 (inactive) | -0.217 | 0.148 | -0.122 | -0.219 | 1.78 | -0.207 | 0.272 | 0.245 (inactive) | 0.728 | -0.137 | -0.284 | -0.145 | 0.382 | 0.0807
5 | COC(=O)[C@@]1(Cc2ccccc2)[C@H]2c3cc(C(=O)N(C)C)n(Cc4nc5ccccc5[nH]4)c3C[C@H]2CN1C(=O)c1ccccc1 | 0.964 | -0.895 (inactive) | 0.338 (inactive) | -0.678 (inactive) | 3.5 | 0.914 (inactive) | 0.718 | -0.307 | 1.06 | 0.135 | 0.88 | 0.52 | 1.21 | -2.1 (inactive) | 0.742 | 0.64 | 0.226 | 0.841 | -0.416 | 0.893
6 | CC(C)C[C@@H]1NC(=O)[C@@H]2C[C@H](C(=O)NCCCCCCNC(=O)CS)[C@H](c3ccc(O)cc3)N2C1=O | 1.53 | 0.279 (inactive) | 0.101 (inactive) | 0.971 (inactive) | 2.93 | 1.27 (inactive) | 0.0277 | 1.26 | 1.11 | 0.0886 | 1.57 | -0.0965 | 0.254 | -1.1 (inactive) | 1.45 | 1.26 | 0.672 | 1.47 | 1.27 | -0.0334
7 | COC(=O)[C@@]1(Cc2ccc(F)cc2)[C@H]2c3cc(C(=O)N4CCCC4)n(Cc4ccc(OC(F)(F)F)cc4)c3C[C@H]2CN1C(=O)c1ccccc1 | -1.08 | 0.646 (inactive) | 0.693 (inactive) | -0.16 (inactive) | 2.1 | -1.01 (inactive) | -0.0238 | -1.2 | -1.23 | -0.0472 | 0.776 | 0.142 | 0.548 | 1.08 (inactive) | -0.135 | -0.141 | -0.564 | -1.03 | -0.559 | 0.602
8 | C=C(C(=O)CC[C@@H](OC(=O)c1ccccc1-c1ccccc1C(=O)O)c1ccc(CO)o1)C(C)C | 1.47 | -0.595 (inactive) | -0.39 (inactive) | -0.881 (inactive) | 0.167 | -0.249 (inactive) | -0.19 | 1.07 | 1.07 | -0.0947 | 1.07 | -0.258 | -0.532 | 0.88 (inactive) | 1.51 | 0.913 | -0.132 | 0.648 | 1.12 | 0.927
9 | [N-]=[N+]=Nc1ccccc1C[C@@]1(C(=O)NCC(O)CO)N=C(c2ccc(OCCCO)cc2)O[C@@H]1c1ccccc1N=[N+]=[N-] (stereo not given in full) | 0.9 | -0.961 (inactive) | 0.0801 (inactive) | 0.23 (inactive) | 3.37 | 0.616 (inactive) | 0.285 | 0.0196 | 0.298 | 0.0001 | 1.05 | 0.106 | 1.09 | 8.25 (active) | 0.233 | 0.446 | -0.283 | 0.855 | -0.67 | 1.33
10 | CC[C@@H](O[Si](C#C[Si](C(C)C)(C(C)C)C(C)C)(C(C)C)C(C)C)c1cn([C@H](CO)Cc2ccccc2)nn1 | 1.34 | 1.57 (inactive) | 1.22 (inactive) | 0.532 (inactive) | 1.51 | 0.598 (inactive) | -0.232 | 0.715 | 0.907 | -0.0584 | 0.954 | -0.331 | -0.592 | 0.131 (inactive) | 0.675 | 0.566 | 0.236 | 0.675 | 0.39 | -0.092
